# Compound activity deposited in PubChem by National Center for Advancing Translational Sciences (NCATS).
# ERK EGF inh: qHTS Assay for Inhibitors of the ERK Signaling Pathway using a Homogeneous Screening Assay; Stimulation with EGF. HEK293-V1b, EGF-stimulated phospho-ERK AlphaScreen. Potency, µM (titrated, usually from 11.5 µM), without a hit: top-dose activity change, negative = inhibition, actives largely listed as inhibitors. actives 0.41% (n = 130,000); active means well fitted inhibition curve with a large enough effect;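 further: plate controls were stimulated vehicle wells for no effect and unstimulated vehicle basal for full effect; nearly all actives have a fitted effect of over 55% in size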
#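 Homogeneous cell-based phospho-ERK assay: HEK293/V1b cells in 1% FBS, compound 30 min then EGF 5 min, AlphaScreen luminescence. Activity normalized between DMSO and 25 nM EGF controls; AC50 from Hill modelling.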
# Starred values were filed as active, the others as inactive; [ ] = another dose, or the depositor's remark. Shown is part of a subset that was picked to be rich in hits. Potency means the concentration at half of the fitted maximal effect.
SMILES,ERK EGF inh
Nc1nc(-c2ccccc2)c(N=Nc2ccccc2Cl)s1,18µM*
Cc1ccc(C(=O)N/N=C/c2ccc(-c3ccccc3[N+](=O)[O-])o2)cn1,2%
NC(=O)c1ccc[n+]([C@@H]2OC(COP(=O)([O-])OP(=O)(O)OCC3OC(n4cnc5c(N)ncnc54)C(OP(=O)(O)O)C3O)C(O)C2O)c1 (stereo partly specified),1%
CN1C(=CC=C2C=C(I)C(=O)C(I)=C2)C(C)(C)c2ccccc21,13µM*
Cc1cccc(CNc2cc(-c3cccc(C#N)c3)ncn2)c1,25%
CCN1/C(=C2\OC(=S)N(C)C2=O)C=Cc2ccccc21,-2%
COc1ccc(NC(=O)N2CC3(CCN(C(=O)c4cccc(F)c4)CC3)C2)cc1,-11%
CS(=O)(=O)N1CCC2(CC1)CN(Cc1ccc(C#N)cc1)C2,2%
O=C1c2ccccc2CC[C@H]1CNCCc1ccc(O)cc1,-3%
C(=N\N1CCN(Cc2ccccc2)CC1)/c1ccccc1,10%[57.5 µM]
Cc1nn(-c2ccc(F)cc2)c(Cl)c1/C=C1\C(=O)Nc2ccccc21,28µM*
O=C(Oc1ccccc1)N1CCC2(CC1)CN(c1ccccn1)C2,-2%
CC(O)C(NS(=O)(=O)c1ccc(Cl)cc1)C(=O)OCC(=O)c1c[nH]c2ccccc12 (stereo unspecified),9%
Cc1nnc(SCC(=O)N/N=C/c2ccc(-c3ccc(C)c(Cl)c3)o2)s1,2%
COc1ccccc1CN1CCC2(CC1)CCN(S(=O)(=O)c1ccccc1)CC2,10%
Cc1ccc(C(=O)NN2C(=O)/C(=C/c3cn(C)c4ccccc34)SC2=S)cc1,3%
CN1CCN(C2=C(NS(=O)(=O)c3cccs3)C(=O)c3ccccc3C2=O)CC1,-8%[57.5 µM]
O=C(N/N=C/c1ccc([N+](=O)[O-])o1)C(O)c1ccccc1 (stereo unspecified),1%[57.5 µM]
Cc1cccc(CNc2cc(-c3cccc(NS(C)(=O)=O)c3)ncn2)c1,17%
CCCCC[C@H](O)/C=C/[C@H]1OC(O)C[C@H](O)[C@@H]1C/C=C\CC(=O)O (stereo partly specified),-4%
COC(=O)/C(C)=C/CC12OC(C)(C)C3CC(C=C4C(=O)c5cc6c(c(CCC(C)(C)Cl)c5OC431)OC1(C)CCC(=C(C)C)C6C1)C2=O (stereo unspecified),8%
Cc1ccc2ncnc(NCCCCCC(=O)O)c2c1,-10%[57.5 µM]
O=C(O)CN1C(=O)/C(=C/C=C/c2ccccc2)SC1=S,0%
Cc1cc(=O)oc2cc(O)c(O)cc12,17%
CC1CCCC(C)N1/N=C/C=C/c1ccccc1[N+](=O)[O-] (stereo unspecified),20µM*
SMILES,ERK EGF inh
CC(=O)Nc1ccc(NC(=O)c2cccc3c2-c2ccccc2C3=O)cc1,-4%
C[C@H]1/C=C\CC(=O)NCc2cccc(c2)CNC(=O)N[C@H]1c1ccccc1,0%
COc1cc2ncnc(Nc3cccc(Br)c3)c2cc1OC,0.1µM*
COc1cc(/C=N/N=C(N)N)ccc1OCc1ccc(Cl)cc1,4%
COC(=O)[C@H]1O[C@@H](c2cc(OC)c(C)c(OC)c2OCc2ccccc2)[C@H](C)[C@@H]2O[C@]12C,-9%
CCc1ccccc1NC(=S)NCC1CCN(c2ccc(OC)cc2)C1 (stereo unspecified),14µM*
COc1ccc(-c2cn[nH]c2-c2ccc(OCc3ccccc3F)cc2O)cc1OC,32µM*
CC1(C)CC(N(Cc2ccc(F)cc2)C(=O)c2ccc(F)cc2)CCO1 (stereo unspecified),-2%[57.5 µM]
CC(C)NC(=O)N1CC[C@@]2(CCCN(C(=O)c3csnn3)C2)C1,1%
Cc1[nH]c(N=Nc2ccccc2)nc1N=Nc1ccccc1,22µM*
Cc1cccc(Nc2ncnc3ccc(Br)cc23)c1,1.8µM*
O=C(Nc1ccccc1)N1CCC2(CC1)CCN(S(=O)(=O)c1ccccc1)CC2,4%
O=C(c1ccco1)N1CCC2(CC1)CN(c1ccccn1)C2,5%
C/C=C(\C)C(=O)OC1[C@@H]2C=C3C4CC(=O)OC(c5ccoc5)[C@]4(C)CCC3[C@@](C)(C2=O)C(C(O)C(=O)OC)C1(C)C (stereo partly specified),2%
CN(C)c1ccc(/C=C/C(=O)c2cc(Cl)ccc2O)cc1,14µM*
Nc1c(O)cccc1C(=O)C[C@@H](N)C(=O)O,-7%[25.7 µM]
N#C/C(=C\c1ccco1)C(=O)NCc1ccccc1,-3%
O=[N+]([O-])c1ccc(COc2ccc(-c3[nH]ncc3-c3ccc(Cl)cc3)c(O)c2)cc1,6%
CSc1ncnc2c1ncn2C1OC(CO)C(O)C1O (stereo unspecified),11%
Cc1ccc(N2CCOCC2)c2c1C(=O)c1ccccc1C2=O,17%
COCCCNC(=O)c1cc2cc(Br)ccc2oc1=O,6%
Cc1csc2c(N3CCN(C(=O)NC(C)(C)C)CC3)ncnc12,7%[57.5 µM]
CSc1ncc(OCc2ccccc2)c(=O)[nH]1,-5%[57.5 µM]
CC(=O)OC[C@@]12C(=O)[C@@H](O)[C@@H](C)[C@]3(C[C@@H](c4ccoc4)O[C@@H]3OC(C)=O)[C@H]1CCC[C@]21CO1,-7%
O=c1cc(/C=C/c2c(F)cccc2Cl)[nH]c2ccccc12,6%
